In all, about 140,000 compounds went through this assay and about 2,100 (1.5%) were called active. The sample holds actives, similar compounds and a random draw of the others, so the mix is not that of the screen. Rule as the data show it: active = protection mostly above about 24% (no sharp cut-off); inactive = mostly below about 26%.
Test: blockers of measles virus-induced cell death – single point, MLSMR library, absorbance, measles RdRp inhibitor project, primary screen (AID 841)
Details: Measles virus-infected cells, CPE protection, at 4 µM, active compounds read high

Structure (SMILES) | protection (pct of control)
Cc1nn(Cc2ccc(Cl)cc2)c(Cl)c1/C=N/NC(=O)c1cccnc1 | 11.1% (inactive)
C=CCn1c2ccccc2c2nnc(SCc3[nH]c(=O)[nH]c3C(=O)CCCCC(=O)OCC)nc21 | 14.8% (inactive)
Cc1ccc(-c2nc3c(cnn3-c3ccccc3)c(=O)o2)cc1 | 8.52% (inactive)
O=C(/C=C/c1cccc([N+](=O)[O-])c1)NCCSCc1ccco1 | 4% (inactive)
CC(OC(=O)CNS(=O)(=O)/C=C/c1ccccc1)C(=O)Nc1ccc(S(=O)(=O)N2CCCC2)cc1 (stereo not given) | 8.77% (inactive)
COc1ccc([C@H]2[C@H](C(C)=O)N3N=Cc4ccccc4C3C23C(=O)OC(C)(C)OC3=O)cc1 (stereo not given in full) | 9.43% (inactive)
CC(=O)COc1ccc2c(-c3ccccc3)cc(=O)oc2c1 | 68.7% (active)
O=C(CNC(=O)C(c1ccccc1)c1ccccc1)N/N=C\c1ccc2c(c1)OCO2 | 17.5% (inactive)
COc1ccc(C2CC(c3ccccc3)=NN2C(=O)c2ccc(Cl)c([N+](=O)[O-])c2)cc1 (stereo not given) | 5.64% (inactive)
Cc1ccccc1N(C(=O)Cc1cccs1)C(C(=O)NC1CCCCC1)c1cn(C)nc1C (stereo not given) | 20.1% (inactive)
Cc1ccc2[nH]c(C(=O)O)c(NC(=O)c3ccccc3[N+](=O)[O-])c2c1 | 14.1% (inactive)
CCOC(=O)c1c(C)[nH]c(=S)c(C#N)c1-c1ccccc1 | 1.99% (inactive)
Cc1cc(NC(=O)CSc2nnc(-c3ccc(Cl)s3)o2)no1 | 86.1% (active)
O=C(CCl)NNc1cccc(Cl)n1 | 28.9% (active)
CC(=O)Nc1cccc(NC(=O)c2c(-c3ccccc3)noc2C)c1 | 14.1% (inactive)
O=C(CSc1ccc(C(F)(F)F)cc1[N+](=O)[O-])NCCOc1ccccc1 | 16.6% (inactive)
O=C(CSc1ccc(-c2ccc(F)cc2)nn1)Nc1ccc2c(c1)OCCO2 | 9.34% (inactive)
O=C1CCCC2=C1C(c1ccccc1)n1c(s/c(=C/c3cccc(F)c3)c1=O)=N2 (stereo not given) | 48.1% (active)
CCOC(=O)C1=C(N)N(c2ccc(C)cc2)C2=C(C(=O)CCC2)C1c1cccs1 (stereo not given) | 20.1% (inactive)
C=CCn1c(=N)n(CC(O)COc2ccc(OC)cc2)c2ccccc21 (stereo not given) | 19.9% (inactive)
CCCc1ccc(-c2csc(NC(=O)Cc3cccs3)n2)cc1 | 25% (inactive)
Fc1ccc(CNCc2ccc(Br)cc2)cc1 | 8.72% (inactive)
Cc1ccc(SCCC(=O)OCC(=O)Nc2ncc(Cl)cc2Cl)cc1 | 25.6% (inactive)
Cc1cccc(OCCNC(=S)NC(=O)c2cccnc2)c1 | 16.7% (inactive)
Cc1cccc(CSc2nnc(Cn3c(=O)sc4ccccc43)n2C)c1 | 11.3% (inactive)

— PubChem BioAssay AID841 (Emory University Molecular Libraries Screening Center, 2007)
